# Laboratory results: the supplement of paper PMC10498489
# Among all 2,300 compounds or so, about 330 (14%) showed activity. These entries were drawn from the full list. A number with no mark means an inactive call.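 Rule for the calls: active = median modified Z-score above 1.96; inactive = 1.96 or below.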
# System: HepG2 Srxn1-GFP reporter cells (+30 nM CDDO-Me)
# Experiment: Srxn1-GFP intensity median modified Z-score relative to plate median; higher = stronger NRF2 / oxidative stress reporter activation, active = hit call of the paper
# Conditions: 10 µM; exposure time: 24h
# Outline: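 In 96-well plates holding 20,000 HepG2 Srxn1-GFP BAC reporter cells per well, compound at 10 μM and an NRF2 activator at 30 nM were added together for 24 h, with DMSO at ≤0.1%, across three replicate plates. After fixation in formaldehyde and Hoechst staining, confocal images were analysed cell by cell for cytoplasmic GFP, and images containing under 100 cells were excluded. Values are replicate medians of the per-plate modified Z-score of GFP intensity, scaled by 1.4826 × median absolute deviation.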
row,SMILES,Srxn1-GFP intensity median modified Z-score
1,CC(=O)NC(CC(=O)NC(CCC(=O)O)C(=O)O)C(=O)O (stereo not drawn) [euspeclibcmpd1295],-0.164
2,Cc1cn[nH]c1 [euspeclibcmpd2215],-0.461
3,COc1cnc(=NS(=O)(=O)c2ccc(N)cc2)[nH]c1 [euspeclibcmpd408],-0.161
4,NC(=O)C1CC2CCCCC2N1c1cc(Cl)c(C(F)(F)F)cc1[N+](=O)[O-] (stereo not given),0.587
5,CC(C=CC1(O)C(C)=CC(=O)CC1(C)C)=CC(=O)O (stereo not given) [euspeclibcmpd1542],0.012
6,NC(=O)CCC(N)C(=O)O (stereo not given) [euspeclibcmpd1404],-0.533
7,COc1ccc(-c2coc3cc(O)cc(O)c3c2=O)cc1 [euspeclibcmpd1972],-0.252
8,CN1CCN(CC/C=C2\c3ccccc3Sc3ccc(S(=O)(=O)N(C)C)cc32)CC1 [euspeclibcmpd294],4.72 (active)
9,OCCN1C[C@@H](O)[C@@H](O)C(O)C1CO (stereo not given in full) [euspeclibcmpd679],0.73
10,CC(C)c1c(C(=O)Nc2ccccc2)c(-c2ccccc2)c(-c2ccc(F)cc2)n1CC[C@@H](O)C[C@@H](O)CC(=O)O [euspeclibcmpd2076],0.0135
11,CC(C)CC(N)C(=O)NC(C)C(=O)O (stereo not drawn) [euspeclibcmpd1745],0.124
12,COc1cccc2c(O)c3c(O)c4c(c(O)c3c(O)c12)=C(OC1C[C@H](N)[C@H](O)[C@H](C)O1)C[C@](O)(C(=O)CO)C=4 (stereo not given in full) [euspeclibcmpd2291],0.455
13,CC(=O)O[C@@H]1CC2C(C)(C)C(=O)CC[C@]2(C)C2CC[C@@]3(C)[C@H](c4ccoc4)OC(=O)C4OC43[C@@]21C (stereo not given in full) [euspeclibcmpd1587],32.1 (active)
14,COCCN(Cc1ccccn1)C(=O)C1CCN(C)C(=O)C1 (stereo not given),0.317
15,Clc1cnc(N/N=C/c2sc(N3CCCCC3)nc2-c2cccs2)c(Cl)c1,0.529
16,C=CCCCCCCCCCCCC(O)CC(O)CO (stereo not given) [euspeclibcmpd1371],1.62
17,C[N+](C)(C)C[C@H](O)CC(=O)O [euspeclibcmpd2087],-0.18
18,N=C(N)NCC1COC2(CCCCC2)O1 (stereo not given) [euspeclibcmpd1929],-0.0176
19,CCCCCCCCCCCCC(C(=O)O)C(C)C(=O)O (stereo not drawn) [euspeclibcmpd1524],0.456
20,C[C@]12CCC3c4ccc(OC(=O)c5ccccc5)cc4CCC3C1CC[C@@H]2O (stereo not given in full) [euspeclibcmpd412],0.298
21,Cc1ccc(-n2c(C)cc(C(=O)Cn3ncc(Cl)c(Cl)c3=O)c2C)cc1,29 (active)
22,COc1cc(O)c(C(=O)c2ccccc2)cc1O [euspeclibcmpd1987],-0.376
23,NS(=O)(=O)c1cc2c(cc1Cl)N=C(CSCc1ccccc1)NS2(=O)=O [euspeclibcmpd35],-0.327
24,COC(=O)c1cc(OC)c(=O)c2c(OC)c(OC)ccc2c1 [euspeclibcmpd2293],-0.421

row,SMILES,Srxn1-GFP intensity median modified Z-score
1,Cc1cn[nH]c1 [euspeclibcmpd2196],1.06
2,COC(=O)N=c1[nH]c2ccc(C(=O)c3ccccc3)cc2[nH]1 [euspeclibcmpd378],19.3 (active)
3,CCCC[C@@H](CC)COC(=O)C(C#N)=C(c1ccccc1)c1ccccc1 [euspeclibcmpd936],0.649
4,Cc1cc(O)c2c(c1)C(=O)c1cccc(O)c1C2=O [euspeclibcmpd1712],4.5 (active)
5,CC1(C)O[C@H]2CC(=O)OC[C@]23[C@H]2CC[C@@]4(C)[C@H](c5ccoc5)OC(=O)C5O[C@]54[C@]2(C)C(=O)C[C@@H]13 (stereo not given in full) [euspeclibcmpd1497],0.563
6,CCN(CC)CCCC(C)N=c1c2ccc(Cl)cc2[nH]c2ccc(OC)cc12 (stereo not drawn) [euspeclibcmpd261],19.2 (active)
7,CCC(C(=O)O)c1ccccc1 (stereo not given) [euspeclibcmpd2274],-0.651
8,Clc1ccc(CCC(Cn2ccnc2)Sc2c(Cl)cccc2Cl)cc1 (stereo not given) [euspeclibcmpd650],26.7 (active)
9,O=C(C=Cc1ccc(O)c(O)c1)O[C@@H]1C[C@](O)(C(=O)O)C[C@@H](O)[C@H]1O [euspeclibcmpd1682],1.16
10,O=C(O)CCc1nc2ccccc2[nH]1 [euspeclibcmpd1271],-0.404
11,CC(O)Cn1cnc2c1c(=O)n(C)c(=O)n2C (stereo not drawn) [euspeclibcmpd1230],0.0469
12,Cc1cc(-c2ccc(N=Nc3ccc4c(S(=O)(=O)O)cc(S(=O)(=O)O)c(N)c4c3O)c(C)c2)ccc1N=Nc1ccc2c(S(=O)(=O)O)cc(S(=O)(=O)O)c(N)c2c1O [euspeclibcmpd2073],-1.03
13,Cn1cnc([N+](=O)[O-])c1Sc1ncnc2[nH]cnc12 [euspeclibcmpd29],2.86 (active)
14,COc1ccccc1N1CCN(CCCNc2cc(=O)n(C)c(=O)n2C)CC1 [euspeclibcmpd1121],-0.334
15,OCCc1ccccc1 [euspeclibcmpd771],-0.962
16,CCCCCCCCCCCCCCCC[N+](C)(C)CCN(Cc1ccc(OC)cc1)c1ncccn1 [euspeclibcmpd626],1.67
17,CCCCCCCCCc1ccc(OCCOCCOCCOCCOCCOCCOCCOCCOCCO)cc1 [euspeclibcmpd736],18.5 (active)
18,COc1ccc(C2COc3c(ccc(O)c3OC)C2)c(OC)c1O (stereo not given) [euspeclibcmpd1831],1.65
19,COc1ccc(CCN2CCC(N=c3[nH]c4ccccc4n3Cc3ccc(F)cc3)CC2)cc1 [euspeclibcmpd1296],-0.744
20,C=CCCCCCCCCCCCC(O)CC(O)CO (stereo not given) [euspeclibcmpd2211],2.24 (active)
21,C=C1CCC(c2cc(O)oc2O)C(=O)CCC2C1CC2(C)C (stereo not given) [euspeclibcmpd1822],-0.357
22,C[N+](C)(C)CCCCCC[N+](C)(C)C [euspeclibcmpd1134],-0.198
23,CC(C)C(=O)Nc1ccc([N+](=O)[O-])c(C(F)(F)F)c1 [euspeclibcmpd362],3.07 (active)
24,CCC(C)C1NC(=O)C(CCNCS(=O)(=O)O)NC(=O)C(NC(=O)C(CCNCS(=O)(=O)O)NC(=O)C(NC(=O)C(CCNCS(=O)(=O)O)NC(=O)CCCCC(C)C)C(C)O)CCNC(=O)C(C(C)O)NC(=O)C(CCNCS(=O)(=O)O)NC(=O)C(CCNCS(=O)(=O)O)NC(=O)C(C(C)CC)NC1=O (stereo not drawn) [euspeclibcmpd2131],0.0847

row,SMILES,Srxn1-GFP intensity median modified Z-score
1,CC(=O)O[C@@H]1C[C@@]23C[C@@]24CC[C@H](O[C@@H]2OC[C@@H](O)[C@H](O)[C@H]2O)C(C)(C)C4CCC3[C@]2(C)C[C@@H]3OC4(C[C@@H](C)[C@@H]3[C@@]12C)O[C@H](O)[C@]1(C)O[C@H]41 (stereo not given in full) [euspeclibcmpd2415],0.583
2,C[C@]12CCC3c4ccc(O)cc4CCC3C1CC[C@@H]2O (stereo not given in full) [euspeclibcmpd115],-0.23
3,CC(=O)C1CCC2C3CC=C4C[C@@H](O)CC[C@]4(C)C3CC[C@]12C (stereo not given in full) [euspeclibcmpd1041],0.815
4,O=c1oc2ccccc2cc1O [euspeclibcmpd2250],-0.381
5,O=c1cc(-c2cc(O)c(O)c(O)c2)oc2cc(O)cc(O)c12 [euspeclibcmpd1548],-0.459
6,CCC(=O)c1ccc(O)cc1 [euspeclibcmpd1262],0.156
7,CCCCC1=NC2(CCCC2)C(=O)N1Cc1ccc(-c2ccccc2-c2nn[nH]n2)cc1 [euspeclibcmpd676],-0.243
8,Clc1cccc(Cn2cc(-c3cnn(Cc4cccc(Cl)c4)c3)cn2)c1,1.3
9,CC(C)C1CC[C@@H](C)CC1=O (stereo not given in full) [euspeclibcmpd1630],-0.168
10,CC1=CC(=O)C2C(C)(C)CCC[C@]2(C)[C@@]1(O)CCc1ccoc1 (stereo partly drawn) [euspeclibcmpd1719],17.2 (active)
11,CC(C)(C)CC(=O)OCC(=O)[C@@]1(O)CCC2C3CC=C4CC(=O)C=C[C@]4(C)C3[C@@H](O)C[C@@]21C (stereo not given in full) [euspeclibcmpd2328],-0.406
12,CC1/C=C/C=C/C=C/C=C/C=C/C=C/C=C/C(OC2O[C@H](C)[C@@H](O)[C@H](N)[C@@H]2O)CC(O)C(C(=O)O)C(O)CC(=O)CC(O)CC(O)CC(O)CC(=O)CCCC(=O)CC(=O)OC1C(C)CC(C)C(O)CC(=O)c1ccc(N)cc1 (stereo not given in full) [euspeclibcmpd648],1.22
13,CC(=O)OCC(=O)[C@@]1(O)[C@H](C)CC2C3CC=C4CC(=O)C=C[C@]4(C)[C@@]3(F)[C@@H](O)C[C@@]21C (stereo not given in full) [euspeclibcmpd2125],-0.395
14,COc1cc2occ(-c3ccc(OC)c(OC)c3OC)c(=O)c2cc1OC [euspeclibcmpd2240],0.129
15,COc1ccc([C@@H]2CC(=O)c3c(O)cc(O[C@@H]4O[C@H](CO[C@H]5O[C@@H](C)[C@H](O)[C@@H](O)[C@H]5O)[C@@H](O)[C@H](O)[C@H]4O)cc3O2)cc1O [euspeclibcmpd1499],-0.332
16,CN=C(C[N+](=O)[O-])NCCSCc1ccc(CN(C)C)o1 [euspeclibcmpd2160],-0.118
17,O=C1C=CC(=C(c2ccc(O)cc2)c2ccc(O)cc2)C=C1 [euspeclibcmpd1770],19.5 (active)
18,COc1c(-c2ccccc2)oc2cc(O)cc(O)c2c1=O [euspeclibcmpd2295],-0.0938
19,C/C1=C/CC(C)(C)/C=C/C/C(C)=C/CC1 [euspeclibcmpd1338],0.112
20,COc1c(C/C=C(\C)CCC(=O)O)c(O)c2c(O)occ2c1C [euspeclibcmpd334],11.8 (active)
21,O=C(OCc1ccccc1)c1ccccc1 [euspeclibcmpd510],0.252
22,CON=C(C(=O)NC1C(=O)N2C(C(=O)O)=C(CSC(=O)c3ccco3)CSC12)c1csc(=N)[nH]1 (stereo not given) [euspeclibcmpd692],-0.296
